From PubChem
Only a selection was taken, and hits are over-represented in it overall.
BL2 CD40 inh = CD40 pathway inhibition in BL2 cells. BL2 NF-kB luciferase reporter, CD40L-induced, 4 h. inhibition, % at 10 µM. actives 0.94% (n = 83,000). AID 1053188;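 active = mean inhibition of at least 50% with a set share of replicates also reaching that level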
Numbers stand for hits; - = inactive; [ ] = another dose, or the depositor's remark.

SMILES | BL2 CD40 inh
CCC(=O)NC[C@H]1[C@H](c2ccccc2)[C@@H](CO)N1C(=O)C1CC1 | -
COc1ccc(-c2c[n+](CC(=O)OC3CC(C)CCC3C(C)C)c3n2CCC3)cc1 (stereo not drawn) | 78.5
CN(C)c1ccc(C=c2c3cc([N+](=O)[O-])ccc3n3c2cc(-c2ccccc2)[n+]3C)cc1 | 91
CC(=O)Nc1ccccc1OCC(=O)c1cc(C)n(Cc2cccs2)c1C | -
N#C[C@H]1[C@H](c2ccc(-c3ccccc3F)cc2)[C@@H](CO)N1C(=O)C1CC1 | -
CC(NCC(O)COCCC12CC3CC(CC(C3)C1)C2)c1ccccc1 (stereo not drawn) | 86
COCC(=O)N1C[C@H]2[C@@H](c3ccccc31)[C@H](CO)N2C(=O)C1CCCCC1 | -
CCCNC(=O)N1C[C@H]2[C@@H](c3ccccc31)[C@H](CO)N2C(=O)CN1CCOCC1 | -
COCC(=O)Nc1ccc2c(c1)[C@H]1C[C@@H](CC(=O)N[C@H](C)c3ccccc3)O[C@@H](CO)[C@H]1O2 | -
COc1ccc2c3c(n(C)c2c1)[C@@H](CO)N(C(=O)Nc1ccc(F)cc1)CC31CN(Cc2ccccc2F)C1 | 58[25 µM]
CO[C@@H]1CN(C)C(=O)c2cc(NS(C)(=O)=O)ccc2OC[C@@H](C)N(Cc2cncnc2)C[C@@H]1C | -
C[C@@H]1C[C@H](Nc2ccccc2)c2ccccc2N1C(=O)c1cccnc1 | 19.6
CN1C(=O)/C(=N\OC(=O)c2cccc3ccccc23)c2ccccc21 | 99
CNC[C@H]1Oc2cc(C3=CCCC3)ccc2S(=O)(=O)N([C@H](C)CO)C[C@@H]1C | -
Cc1cc(C(=O)COC(=O)Cc2ccc(Cl)cc2)c(C)n1C | -
CO[C@H]1CN(C)C(=O)c2ccc(NC(=O)NC(C)C)cc2OC[C@@H](C)N(Cc2ccc(-c3ccccn3)cc2)C[C@H]1C | -
O=C(Nc1cc(=O)[nH]c2nc(-c3ccc(Cl)cc3)nn12)c1ccccc1 | -
CC(=O)N(C)C[C@@H]1Oc2ccc(N)cc2C(=O)N(C)C[C@@H]1C | -
CCCC(=O)N1CCC2(CC1)CN(C(=O)Cc1ccccn1)[C@H](CO)c1[nH]c3cc(OC)ccc3c12 | -
Cc1ccc(OCCn2cnc3c(N)ncnc32)cc1 | 84
Cc1cc(C)nc(NC(N)=NC(C)c2ccccc2)n1 (stereo not drawn) | -
Cc1cccc(S(=O)(=O)N2CC[C@@H]3[C@H]2c2cc(-c4cccc(C#N)c4)ccc2N(C)[C@H]3CO)c1 | -
CC(C)CC(NC(=O)N1CCCCCC1)C(=O)NC(Cc1cn(C)c2ccccc12)C(=O)NC(Cc1ccccn1)C(=O)O (stereo not drawn) | -
O=C(Cc1ccccn1)N1CC(=O)N2[C@H](C1)[C@@H](c1ccc(C#CC3CCCC3)cc1)[C@@H]2CO | -
CC(=O)N(c1ccccc1)C1CC(C)N(C(=O)c2ccccc2)c2ccccc21 (stereo not drawn) | -
SMILES | BL2 CD40 inh
Cc1ccsc1C(=O)OCC(=O)c1cc(C)n(C)c1C | 62
CC(=O)NC(CC(C)C)C(=O)NC(Cc1ccccc1)C(=O)CCl (stereo not drawn) | -
CS(=O)(=O)N1[C@H](C#N)[C@H](c2ccc(C#CC3CCCCC3)cc2)[C@H]1CO | -
C[C@@H]1CN([C@H](C)CO)C(=O)c2c(c3ccccc3n2C)-c2ccccc2CO[C@H]1CN(C)S(=O)(=O)c1ccccc1 | -
Cc1nc(-c2ccc(F)cc2)c(CC(=O)N(C)CC(=O)Nc2cccc(F)c2)s1 | 54
CC(=O)[C@@]1(O)CC[C@H]2[C@@H]3C[C@H](C)C4=CC(=O)C=C[C@]4(C)[C@@]3(F)[C@@H](O)C[C@@]21C | -
Cn1cnc(S(=O)(=O)N2[C@@H]3CNC[C@H]2C3c2ccc(/C=C/c3ccccc3)cc2)c1 (stereo partly drawn) | -
c1ccc(CCc2nc(-c3ccccn3)no2)cc1 | -
COc1ccc(NC(=O)CN(C)C(=O)c2cc(-c3ccco3)nc3ccccc23)cc1 | -
C[C@H]1CN([C@@H](C)CO)C(=O)c2ccccc2-c2ccccc2CO[C@H]1CN(C)C(=O)CCC(F)(F)F | -
COc1ccc(C(=O)NCC2CCCN2S(=O)(=O)c2ccccc2)cc1OC (stereo not drawn) | -
CCOC(=O)COc1ccc2c(=O)c(-c3ccccc3)coc2c1 | -
Cc1cc(-c2nnc3n2N=C(c2ccc(-c4ccccc4)cc2)CS3)n[nH]1 | -
N#C[C@H]1[C@@H](c2ccccc2-c2ccc(F)cc2)[C@H](CO)N1C(=O)Cc1ccccc1 | -
C[C@H]1CN([C@@H](C)CO)C(=O)c2c(c3ccccc3n2C)-c2ccccc2CO[C@H]1CN(C)S(=O)(=O)c1ccc([N+](=O)[O-])cc1 | 73[25 µM]
Cc1cc(C(=O)NCCC(c2ccccc2)c2ccccc2)c(C)o1 | 80
OC(COCCC12CC3CC(CC(C3)C1)C2)CN1CCCC1 (stereo not drawn) | -
Cc1ccc(S(=O)(=O)CC#CCOC(=O)c2ccc([N+](=O)[O-])cc2)cc1 | 89
Nc1ncnc(Nc2ccccn2)c1[N+](=O)[O-] | -
CNC[C@H]1Oc2c(cccc2N(C)C)C(=O)N(C)C[C@@H]1C | -
C[C@H]1CN([C@@H](C)CO)C(=O)CCCn2cc(nn2)CO[C@H]1CN(C)C(=O)c1ccc2ccn(C)c2c1 | -
CCS(=O)(=O)Nc1ccc2c(c1)C(=O)N(C)[C@H]1CC[C@@H](CC(=O)N[C@H]3CCN(Cc4ccccc4)C3)O[C@H]1CO2 | -
C[C@@H](NC(=O)C[C@@H]1CC[C@H]2[C@@H](COc3ccc(NC(=O)C4CCOCC4)cc3C(=O)N2C)O1)c1ccccc1 | -
O=C1c2cccnc2C(=O)N1C1CCCCC1 | -
O=C(NC1CCCCNC1=O)c1ccccc1 (stereo not drawn) | -
SMILES | BL2 CD40 inh
COc1ccc(-c2cc(C(=O)N3CCCC3)no2)cc1OC | -
C[C@@H]1CN([C@H](C)CO)C(=O)c2c(c3ccccc3n2C)-c2ccccc2CO[C@H]1CN(C)S(=O)(=O)c1cccs1 | -
CCOC(=O)c1[nH]c(=S)n(-c2ccccc2)c1C(=O)OCC | -
C[C@@H]1CN([C@H](C)CO)C(=O)CCCn2nncc2CO[C@@H]1CN(C)C(=O)Nc1ccc(-c2cccs2)cc1 | -
COc1ccc(CCNC(=O)c2cccc(S(=O)(=O)N3CCCC3)c2)cc1 | -
O=C(N/N=C1\CCc2ccccc21)c1ccccc1O | -
N#C[C@H]1[C@@H](c2ccccc2C2=CCCCC2)[C@H](CO)N1S(=O)(=O)c1ccccc1 | -
C[C@H](NC(=O)[C@@H]1[C@@H](CO)[C@@H]2Cn3c(ccc(-c4ccccc4)c3=O)[C@H]1N2C)c1ccccc1 | -
C[C@H](CO)N1C[C@H](C)[C@@H](CN(C)C(=O)CN(C)C)Oc2cc(C#CC3CC3)ccc2S1(=O)=O | -
N#C[C@H]1[C@H](c2ccc(C#Cc3ccccc3F)cc2)[C@H](CO)N1C(=O)c1cccnc1 | -
OC(c1cc(-c2cccc(Cl)c2)nc2ccccc12)C1CCCCN1 (stereo not drawn) | 65
Cc1ccc(NC(=O)c2cc(-c3ccccc3)nn2-c2ccccc2)cc1 | -
Cc1cc(C)c2c(c1)SC1=NC(c3ccccc3)(C(F)(F)F)NC(=O)N12 (stereo not drawn) | 50
COc1ccccc1-c1cn(CC[C@H]2CC[C@H](NC(=O)C3CCCC3)[C@H](CO)O2)nn1 | -
CC(C)NC(=O)N(C)C[C@@H]1Oc2ccc(N(C)C)cc2C(=O)N(C)C[C@@H]1C | -
CCCCCC(=O)Nc1cccc2ccccc12 | -
CN1CCN(C(=O)C[C@@H]2C[C@@H]3c4cc(NC(=O)C5CCC5)ccc4O[C@@H]3[C@@H](CO)O2)CC1 | -
O=C(O)CCCCCN1C(=O)/C(=C/c2cn(-c3ccccc3)nc2-c2cccs2)SC1=S | -
CCOC(=O)C1CCN(C(=O)c2cccs2)CC1 | -
